Experimental data published in the supplement of paper PMC12494721.
Where a name gives a salt, the structure may show the parent alone.

What follows are compounds tested on Escherichia coli IAI1 (assay: fold change of Putrescine concentration vs plate DMSO controls (fold change (ratio)); higher = more amine produced, active = hit call of the paper (significant change in both replicates, either direction)). Details: incubation time: 27 h, anaerobic, 37 °C;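 for the amine columns active = adjusted P below 0.05 in both replicates with a change the same way and a mean fold change under 0.8 or over 1.25; inactive = the rest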.
Summary of the method: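 Amine values are fold changes relative to DMSO-only wells on the same plate. They derive from 27 h, 37 °C anaerobic mGAM cultures of four gut bacterial strains in 80 µL wells, dosed at 20 µM final, or 50 µM final for sweeteners. Extraction of the whole culture, LC–triple-quadrupole MS in dynamic MRM mode, external calibration curves and within-batch drift correction were used, with 2 biological replicates averaged.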
`CN1CCC(=C2c3ccccc3CCc3cccnc32)CC1` [Azatadine maleate] (20 µM) was tested, and the “fold change of Putrescine concentration” value was 1.34 (inactive).
For `CC(=O)OC[C@H]1O[C@@H]([S-])[C@H](OC(C)=O)[C@@H](OC(C)=O)[C@@H]1OC(C)=O.CCP(CC)CC.[Au+]` [Auranofin] (20 µM), the “fold change of Putrescine concentration” value was 0.925 (inactive).
`C=CCOC(Cn1ccnc1)c1ccc(Cl)cc1Cl` (centres undefined) (20 µM) was tested, and the “fold change of Putrescine concentration” value was 0.942 (inactive).
For `CC[C@H](C)C(=O)O[C@H]1CCC=C2C=C[C@H](C)[C@H](CC[C@@H]3C[C@@H](O)CC(=O)O3)[C@H]21` [Mevastatin] (20 µM), the “fold change of Putrescine concentration” value was 0.998 (inactive).
`NS(=O)(=O)c1cc2c(cc1Cl)NC(Cc1ccccc1)NS2(=O)=O` (centres undefined) [Benzylhydrochlorothiazide] (20 µM) was tested, and the “fold change of Putrescine concentration” value was 1.06 (inactive).
`O=c1[nH]c(=O)n(C2CCCO2)cc1F` (centres undefined) [Tegafur] (20 µM) was tested, and the “fold change of Putrescine concentration” value was 1.25 (inactive).
`Cc1nn(C)c(Oc2ccccc2)c1/C=N/OCc1ccc(C(=O)OC(C)(C)C)cc1` (20 µM) was tested, and the “fold change of Putrescine concentration” value was 1.02 (inactive).
`CS(=O)(=O)OCCCCOS(C)(=O)=O` [Busulfan] (20 µM) was tested, and the “fold change of Putrescine concentration” value was 1.08 (inactive).
In the case of `CCSc1ccc2c(c1)N(CCCN1CCN(C)CC1)c1ccccc1S2` [Thiethylperazine maleate] (20 µM), the “fold change of Putrescine concentration” value is reported as 1.07 (inactive).
`Cc1ncc([N+](=O)[O-])n1C` [Dimetridazole] (20 µM) was tested, and the “fold change of Putrescine concentration” value was 1.05 (inactive).
In the case of `CC[C@@H]1C(=O)OC[C@@H]1Cc1cncn1C` [Pilocarpine nitrate] (20 µM), the “fold change of Putrescine concentration” value is reported as 1.02 (inactive).
For `Clc1ccc(C(Cn2ccnc2)OCc2ccsc2Cl)c(Cl)c1` (centres undefined) [Tioconazole] (20 µM), the “fold change of Putrescine concentration” value was 1.01 (inactive).
For `c1coc(CNc2ncnc3[nH]cnc23)c1` [Kinetin] (20 µM), the “fold change of Putrescine concentration” value was 1.08 (inactive).
With `CC1(C)O[C@@H]2C[C@H]3[C@@H]4CCC5=CC(=O)CC[C@]5(C)[C@@]4(F)[C@@H](O)C[C@]3(C)[C@]2(C(=O)CCl)O1` [Halcinonide] (20 µM) the “fold change of Putrescine concentration” value was 0.988 (inactive).
For `CC(=O)N[C@@H](CC(C)C)C(=O)O` [N-Acetyl-L-leucine] (20 µM), the “fold change of Putrescine concentration” value was 0.892 (inactive).
For `COc1cccc(CCc2ccccc2OCC(CN(C)C)OC(=O)CCC(=O)O)c1` (centres undefined) [Sarpogrelate hydrochloride] (20 µM), the “fold change of Putrescine concentration” value was 1.02 (inactive).
For `CN1CCC(=C2c3ccccc3CCc3sccc32)CC1` [Pizotifen malate] (20 µM), the “fold change of Putrescine concentration” value was 1 (inactive).
For `Oc1ccc2ccccc2c1N=Nc1ccccc1` [Sudan I (1-phenylazo-2-hydroxynaphthalene)] (20 µM), the “fold change of Putrescine concentration” value was 0.952 (inactive).
With `CC(C)(C)c1ccc(C(=O)CCCN2CCC(OC(c3ccccc3)c3ccccc3)CC2)cc1` [Ebastine] (20 µM) the “fold change of Putrescine concentration” value was 1.02 (inactive).
With `O=c1oc2cc(O)ccc2s1` [Tioxolone] (20 µM) the “fold change of Putrescine concentration” value was 1.02 (inactive).
In the case of `CCCOc1ccc(C(=O)OCCN(CC)CC)cc1N` [Proparacaine hydrochloride] (20 µM), the “fold change of Putrescine concentration” value is reported as 1.13 (inactive).
`CC(C)NC[C@H](O)COc1cccc2ccccc12` [(S)-(-)-Propranolol hydrochloride] (20 µM) was tested, and the “fold change of Putrescine concentration” value was 0.986 (inactive).
`COc1cc(C(=O)NCc2ccc(OCCN(C)C)cc2)cc(OC)c1OC` [Trimethobenzamide hydrochloride] (20 µM) was tested, and the “fold change of Putrescine concentration” value was 1.05 (inactive).
With `N[C@@H](Cc1cc(I)c(Oc2cc(I)c(O)c(I)c2)c(I)c1)C(=O)O` [(L) Thyroxine] (20 µM) the “fold change of Putrescine concentration” value was 1.01 (inactive).
With `O=C(NCC(O)CO)c1c(I)c(C(=O)NCC(O)CO)c(I)c(N(CCO)C(=O)CO)c1I` (centres undefined) [Ioversol] (20 µM) the “fold change of Putrescine concentration” value was 0.923 (inactive).
`CCCCC[C@H](O)/C=C/[C@H]1[C@H](O)CC(=O)[C@@H]1CCCCCCC(=O)O` [Alprostadil] (20 µM) was tested, and the “fold change of Putrescine concentration” value was 1.05 (inactive).
With `CC(C)(CO)[C@@H](O)C(=O)NCCCC(=O)O` [Hopantenate calcium] (20 µM) the “fold change of Putrescine concentration” value was 1.01 (inactive).
`Cc1nnc(NS(=O)(=O)c2ccc(N)cc2)s1` [Sulfamethizole] (20 µM) was tested, and the “fold change of Putrescine concentration” value was 0.961 (inactive).
For `OC[C@H](O)C(O)[C@@H](O)CO` [L-Arabinitol] (50 µM), the “fold change of Putrescine concentration” value was 1.06 (inactive).
With `CN/C(=N\CCSCc1nc[nH]c1C)NC#N` [Cimetidine] (20 µM) the “fold change of Putrescine concentration” value was 1.02 (inactive).
For `CCN(CC)C(=O)/C(C#N)=C/c1cc(O)c(O)c([N+](=O)[O-])c1` [Entacapone] (20 µM), the “fold change of Putrescine concentration” value was 0.993 (inactive).
In the case of `OC(CNCC(O)C1CCc2cc(F)ccc2O1)C1CCc2cc(F)ccc2O1` (centres undefined) [Nebivolol hydrochloride] (20 µM), the “fold change of Putrescine concentration” value is reported as 1.03 (inactive).
With `CCN(CC)CC(=O)Nc1c(C)cccc1C` [Lidocaine hydrochloride] (20 µM) the “fold change of Putrescine concentration” value was 0.95 (inactive).
In the case of `C[C@H](NCc1ccc(OCc2cccc(F)c2)cc1)C(N)=O` [Safinamide] (20 µM), the “fold change of Putrescine concentration” value is reported as 1 (inactive).
With `CN(C)CCc1c[nH]c2ccc(Cn3cncn3)cc12` [Rizatriptan benzoate] (20 µM) the “fold change of Putrescine concentration” value was 0.97 (inactive).
With `C[C@H]1C[C@@H]2[C@H]([C@@H](O)C[C@@]3(C)[C@H]2CC[C@]3(O)C(=O)CO)[C@@]2(C)C=CC(=O)C=C12` [Methylprednisolone, 6-alpha] (20 µM) the “fold change of Putrescine concentration” value was 0.991 (inactive).
`CC1COc2ccccc2N1C(=O)C(Cl)Cl` (centres undefined) (20 µM) was tested, and the “fold change of Putrescine concentration” value was 0.986 (inactive).
`C=C1c2cccc(O)c2C(O)=C2C(=O)[C@]3(O)C(O)=C(C(N)=O)C(=O)[C@@H](N(C)C)[C@@H]3[C@@H](O)[C@H]12` [Methacycline hydrochloride] (20 µM) was tested, and the “fold change of Putrescine concentration” value was 0.177 (active).
`CCN1CCCC(OC(=O)C(c2ccccc2)c2ccccc2)C1` (centres undefined) [Piperidolate hydrochloride] (20 µM) was tested, and the “fold change of Putrescine concentration” value was 1.02 (inactive).
